Most compounds without a hit are left out; they make up all but 0.84% or so of the library.
NCOA3 inh – inhibitors of human steroid receptor coactivator 3 (SRC3). HEK293 GAL4-SRC3 luciferase reporter, luminescence. inhibition, % at 3.6 µM. actives 0.17% (n = 360,000);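 active = inhibition above a per-campaign cutoff, the mean of all compounds plus 3 SD, cut at about 60% in these data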;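 note: 0% = DMSO-treated cells and 100% = gossypol-treated cells at 36 µM; higher means less SRC3-driven luciferase light from the GAL4 reporter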
NR2F2 inh – NR2F2 (human) inhibition, primary screen | HEK293T NGFI-A luciferase reporter, luminescence | inhibition, % at 8.6 µM | actives 0.7% (n = 370,000) | AID 686940;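 active = inhibition above a per-plate cutoff, mean inhibition of test wells between control levels plus 3 SD, cut at about 38% in these data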;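 note: cells cotransfected with COUP-TFII expression vector driving the NGFI-A reporter; 0% = median of COUP-TF2 test wells and 100% = reporter-only cells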
NCOA1 inh – inhibitors of human steroid receptor coactivator 1 (SRC1); HEK293 GAL4-SRC1 luciferase reporter, luminescence; inhibition, % at 3.6 µM; actives 0.12% (n = 360,000); AID 588354;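 active = inhibition above the campaign mean plus 3 SD, with each screening campaign given its own cutoff, cut at about 60% in these data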;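 note: 0% = DMSO treated cells and 100% = gossypol at 36 µM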
SRC2 inh – human SRC2 (NCOA2) inhibition | AID 651957 | Q15596 | actives 0.17% (n = 370,000) | HEK293 GAL4-SRC2 luciferase reporter, luminescence | inhibition, % at 9 µM;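 active = inhibition above the mean inhibition of all tested compounds plus 3 SD, set per campaign, cut at about 52% in these data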;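 note: 0% = DMSO treated cells and 100% = cells given Gossypol at 36 µM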
Target sequence (Q15596 whole entry, looked up, the tested form may be a part): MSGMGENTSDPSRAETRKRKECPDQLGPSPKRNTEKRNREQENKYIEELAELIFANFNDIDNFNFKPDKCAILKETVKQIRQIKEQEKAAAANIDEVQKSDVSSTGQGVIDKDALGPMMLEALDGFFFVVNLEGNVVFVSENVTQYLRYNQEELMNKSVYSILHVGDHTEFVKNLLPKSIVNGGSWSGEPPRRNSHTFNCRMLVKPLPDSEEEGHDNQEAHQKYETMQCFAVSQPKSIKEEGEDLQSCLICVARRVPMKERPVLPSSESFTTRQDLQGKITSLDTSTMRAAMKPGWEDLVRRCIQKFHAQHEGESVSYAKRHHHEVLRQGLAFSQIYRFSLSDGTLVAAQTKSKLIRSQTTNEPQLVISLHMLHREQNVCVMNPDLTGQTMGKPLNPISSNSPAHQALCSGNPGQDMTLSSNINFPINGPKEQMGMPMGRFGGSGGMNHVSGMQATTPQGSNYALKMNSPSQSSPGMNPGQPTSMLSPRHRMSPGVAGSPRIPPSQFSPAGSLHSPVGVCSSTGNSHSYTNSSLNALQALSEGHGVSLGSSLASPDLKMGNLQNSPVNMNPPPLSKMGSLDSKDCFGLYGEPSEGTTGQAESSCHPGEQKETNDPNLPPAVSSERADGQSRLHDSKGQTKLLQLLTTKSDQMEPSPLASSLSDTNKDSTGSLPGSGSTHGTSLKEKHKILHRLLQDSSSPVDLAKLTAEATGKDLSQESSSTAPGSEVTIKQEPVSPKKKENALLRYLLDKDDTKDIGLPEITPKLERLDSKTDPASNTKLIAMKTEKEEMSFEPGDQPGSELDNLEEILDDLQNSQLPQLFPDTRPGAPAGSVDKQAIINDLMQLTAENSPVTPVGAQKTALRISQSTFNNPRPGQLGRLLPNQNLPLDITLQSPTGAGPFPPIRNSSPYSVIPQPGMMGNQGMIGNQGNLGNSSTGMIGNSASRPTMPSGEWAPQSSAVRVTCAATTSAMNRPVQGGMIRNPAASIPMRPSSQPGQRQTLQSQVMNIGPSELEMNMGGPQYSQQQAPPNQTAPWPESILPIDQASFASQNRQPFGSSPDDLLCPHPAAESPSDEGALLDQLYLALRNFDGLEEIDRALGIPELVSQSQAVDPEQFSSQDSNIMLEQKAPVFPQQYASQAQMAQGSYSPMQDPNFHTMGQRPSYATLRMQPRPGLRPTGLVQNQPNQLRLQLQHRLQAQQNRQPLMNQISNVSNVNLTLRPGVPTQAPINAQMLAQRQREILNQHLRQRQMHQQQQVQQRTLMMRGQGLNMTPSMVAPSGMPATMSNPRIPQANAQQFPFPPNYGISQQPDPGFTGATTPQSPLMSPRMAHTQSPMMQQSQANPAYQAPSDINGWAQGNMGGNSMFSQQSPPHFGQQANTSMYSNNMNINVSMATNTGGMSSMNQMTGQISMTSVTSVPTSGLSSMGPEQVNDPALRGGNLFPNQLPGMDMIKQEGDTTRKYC
NR5A2 inv ag – inverse agonists of human LRH-1 (NR5A2) | O00482 | HEK293T StAR-luciferase reporter, LRH-1 transfected, 24 h | inhibition, % at 3.6 µM | actives 0.13% (n = 360,000);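 active = inhibition above the mean inhibition of all tested compounds plus 3 SD, cut at about 73% in these data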;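 note: 0% = DMSO wells and 100% = reporter-only cells lacking LRH-1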
VP16 Luc counter – inhibits VP16 reporter, flagging COUP-TFII antagonist hits; shares compounds with NR2F2 inh; HEK293 Gal4-VP16 luciferase reporter, luminescence; inhibition, % at 8.5 µM; actives 25% (n = 2,500); in the data active = inhibition above about 13%
NR2F2 inh conf – COUP-TFII (NR2F2) inhibition, confirmation assay. actives 45% (n = 2,500). inhibition, % at 8.5 µM. HEK293 NGFI-A luciferase reporter, luminescence. shares compounds with NR2F2 inh;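 active = mean inhibition over three repeats above a set limit taken from the earlier primary screen, cut at about 38% in these data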;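 note: 100% = cells given the luciferase reporter alone without the COUP-TF2 vector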
* hit, by the source's call; i = inactive; . = no result given; ! = a repeat was not active.

SMILES	NCOA3 inh	NR2F2 inh	NCOA1 inh	SRC2 inh	NR5A2 inv ag	VP16 Luc counter	NR2F2 inh conf
CN1/C(=C/c2cccc[n+]2C)Sc2ccccc21	28	53*	20	-43	35	-5	48*
COc1ccc(C(=O)C2CCN(c3ncnc4sccc34)CC2)cc1	.	76*	.	.	.	5	68*
Cc1ccc(C)c(N2CCN(C(=O)c3ccc(CSc4nc5ccncc5[nH]4)cc3)CC2)c1	0	29	15	-3	-11	.	.
CN1/C(=C\C(=O)C[n+]2ccc3ccccc3c2)C(C)(C)c2ccccc21	51	79*	16	4	61	17*	52*
COc1ccc(CN(CCN2CCOCC2)C(=O)c2cccc(F)c2F)cc1OC	.	-12	.	-9	.	.	.
COc1ccccc1-n1c(-c2ccccc2)c[n+]2c1CCc1ccccc1-2	74*!	71*	51	6	66	18*!	63*
O=C(Nc1ccc(S(=O)(=O)N2CCCC2)cc1)c1ccc(OCC2CCCO2)cc1 (centres undefined)	-5	38*	-16	22	24	-2	17
O=C(CSC1=NCCS1)Nc1ccnc2ccccc12	47	41*	26	31	17	6	51*
COc1ccc(CNC(=O)C2CCN(C(=O)c3ccc(F)cc3)CC2)cc1OC	-7	3	2	4	11	.	.
C=CCN(CC#Cc1ccccn1)Cc1ccc(OC)cc1OC	.	1	.	-1	.	.	.
Clc1ccc(C[n+]2cc(-c3ccccc3)n3c2CCCCC3)c(Cl)c1	49	42*	-8	13	26	11	22
Cc1c(C(=O)Nc2ccc3c(c2)OCCO3)sc2nc(-c3ccccc3)cn12	25	32	10	-7	-28	.	.
COc1ccc(CN2CCC(CNC(=O)Nc3ccccc3)CC2)cc1	.	-14	.	-5	.	.	.
C=C1C(=O)OC2CC1C(OC(C)=O)CC(C)=CCCC(C)=CCCC2(C)O (centres undefined)	62*	39*	33	44	46	30*	34
COc1ccc(-c2noc(CCCC(=O)O)n2)cc1	46	83*	31	77*	51	81*	80*
O=C(c1cc2nc(-c3ccc(F)cc3)cc(C(F)(F)F)n2n1)N1CCCCC1c1cccnc1 (centres undefined)	27	41*	13	10	10	9	57*
CCc1ccc(-c2nc(CSCC(=O)NCc3ccco3)c(C)o2)cc1	45	77*	38	80*	38	8	20
CCN1C(=C(C#N)C#N)C=Cc2cc(C)ccc21	8	-29	-6	-29	-9	.	.
CCN(CC)S(=O)(=O)c1cc(C(=O)Nc2ccncc2)ccc1Cl	7	64*	11	24	16	-13	25
O=C(C1CCC(CNS(=O)(=O)c2cccs2)CC1)N1CCN(c2ccc(Cl)cc2)CC1 (centres undefined)	45	60*	31	14	5	4	59*
COc1ccc(-c2cn(-c3ccccc3)c3[n+]2CCS3)cc1	34	50*	22	14	44	4	34
CCOC(=O)[C@@]12CCC3=C1N(CCC3)C(=O)[C@H](CC(=O)N1CCC(c3ccccc3)CC1)C2	.	-9	.	-23	.	.	.
COc1cc(OC)cc(C(=O)NNC(=O)c2ccccn2)c1	-11	9	25	-1	11	.	.
COc1ccc(CN2C(=O)[C@@](O)(c3cccn3C)c3cc(F)ccc32)cc1	.	-17	.	6	.	.	.
COc1cc(NC(=O)c2cccc3c(-c4cccnc4)coc23)cc(OC)c1OC	16	52*	35	29	28	7	33
SMILES	NCOA3 inh	NR2F2 inh	NCOA1 inh	SRC2 inh	NR5A2 inv ag	VP16 Luc counter	NR2F2 inh conf
CCN1C/C(=C/c2ccc(N3CCOCC3)cc2)C(=O)/C(=C/c2ccc(N3CCOCC3)cc2)C1	59	37*	7	0	27	24*	39*
CC(C)c1ccc(NC(=O)c2ccc(-c3ccnn3C)c3ccoc23)cc1	-38	.	-19	.	-13	.	.
Cc1ncoc1C(=O)NC1CCCc2c1cnn2-c1cc(F)cc(F)c1 (centres undefined)	-24	-3	15	-23	-16	.	.
CCCC(=O)N(Cc1cc(=O)[nH]c2ccccc12)c1ccc(C)cc1C	-14	-7	11	6	3	.	.
CNc1ccccc1C(C)(C)c1cc(-c2ccc(F)cc2)no1	26	45*	11	1	17	2	31
CCCCN1C(=O)/C(=C/C=C2\Oc3ccccc3N2CC)SC1=S	-1	-7	11	4	1	.	.
Cc1ccc(NCC(=O)Nc2cccc(S(=O)(=O)N(C)C)c2)cc1S(=O)(=O)N1CCCCCC1	26	49*	21	14	23	12	32
Cc1c(Cl)cccc1NC(=O)N1CCCN(c2nc(-c3ccccc3)ns2)CC1	30	57*	14	14	23	8	51*
Cc1cc(C(=O)CSc2nc3ccccc3[nH]2)c(C)n1CC1CCCO1 (centres undefined)	73*	80*	48	63*	46	34*	88*
CN(C(=O)COc1ccccc1C(=O)NCCOc1ccccc1)c1ccccc1	77*	56*	51	46	50	-6	25
Cc1ccccc1NC(=O)C[C@H]1CC[C@H]2[C@@H](COc3ccc(NC(=O)Nc4ccccc4)cc3C(=O)N2C)O1	.	2	.	-9	.	.	.
Cc1nc2c(O)c3c(c(O)c2nc1C)C1C=CC3CC1	91*	-11	89*	62*	95*	.	.
O=C(C(=O)c1cc(Br)ccc1O)c1cc(Br)ccc1O	17	39*	-2	16	16	7	10
Nc1nc2c(ncn2[C@@H]2O[C@H](C(=O)N[C@@H](Cc3ccccc3)C(=O)NCc3ccc4c(c3)OCO4)[C@@H](O)[C@H]2O)c(=O)[nH]1	.	-6	.	6	.	.	.
Cc1ccc(C(=O)c2cccc(N)c2)cc1C	32	72*	27	80*	23	62*	41*
O=C(Nc1ccc(F)c(Cl)c1)C1Cc2c(-c3ccco3)ccnc2O1 (centres undefined)	20	41*	8	5	-4	2	17
CNC1=C(N(C(C)=O)c2ccc(Br)cc2)C(=O)c2ccccc2C1=O	81*	48*	81*	46	97*	17*	36
O=C(c1cccs1)C1CCN(c2ncnc3sccc23)CC1	.	76*	.	.	.	12	69*
O=C(CCN1CCCC1=O)NC1CCCc2c1cnn2-c1ccccc1F (centres undefined)	-4	3	2	9	8	.	.
C#CC[N+](C)(C)CCCCCCCCCC	41	47*	41	33	26	-2	18
C=C1[C@@H]2CC[C@H]3[C@]4(C)[C@@H](O)CC[C@@](C)(C(=O)OC)[C@H]4C[C@H](O)[C@]3(C2)[C@H]1O	.	-14	.	6	.	.	.
C[C@H]1Cn2nncc2Cn2c3ccccc3c(=O)n21	.	20	.	-10	.	.	.
Nc1ccc(C(=O)C(=O)c2ccc(N)cc2)cc1	-8	2	18	3	0	.	.
